# Among all 5,500 compounds or so, about 2,000 (36%) were called active. Inconclusive results (about 18%) are left out. The list shows a part of the results. A number with no mark means an inactive call. No stated cut-off is given here; in the data, active means normalized growth mostly below about 0.91 (no sharp cut-off); inconclusive means no clear call, values can overlap the other calls; inactive means mostly above about 0.92.
# Experiment: chemical genetic growth profiling, strain panel (AID 1159580);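 further: tested at 20 µM; growth read once vehicle control cultures reached saturation at 30 °C; 1 = growth at the plate median or of vehicle wells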
# Details: S. cerevisiae deletion strains, growth OD
smiles,measurement,setting,value
CC(C)c1ccc(NCC(O)CSc2ccccc2)cc1 (stereo unspecified),normalized growth,"locus YAR019C, strain CDC15, stronger effect = lower value",0.956
same,normalized growth,"locus YBL105C, strain PKC1, stronger effect = lower value",0.957
same,normalized growth,"locus YBR135W, strain CKS1, stronger effect = lower value",0.952
same,normalized growth,"locus YBR136W, strain MEC1, stronger effect = lower value",0.952
same,normalized growth,"locus YBR160W, strain CDC28, stronger effect = lower value",0.966
same,normalized growth,"locus YDL017W, strain CDC7, stronger effect = lower value",0.969
same,normalized growth,"locus YDL028C, strain MPS1, stronger effect = lower value",0.955
same,normalized growth,"locus YDL101C, strain DUN1, stronger effect = lower value",0.951
same,normalized growth,"locus YDL108W, strain KIN28, stronger effect = lower value",0.943
same,normalized growth,"locus YDL132W, strain cdc53, stronger effect = lower value",0.948
same,normalized growth,"locus YDL214C, strain PRR2, stronger effect = lower value",0.808
same,normalized growth,"locus YDR052C, strain DBF4, stronger effect = lower value",0.974
same,normalized growth,"locus YDR054C, strain cdc34, stronger effect = lower value",0.947
same,normalized growth,"locus YDR226W, strain ADK1, stronger effect = lower value",0.983
same,normalized growth,"locus YDR477W, strain SNF1, stronger effect = lower value",0.805
same,normalized growth,"locus YER123W, strain YCK3, stronger effect = lower value",0.755
same,normalized growth,"locus YER133W, strain GLC7, stronger effect = lower value",0.796
same,normalized growth,"locus YFL009W, strain cdc4, stronger effect = lower value",0.952
same,normalized growth,"locus YFL029C, strain CAK1, stronger effect = lower value",0.952
same,normalized growth,"locus YFR003C, strain YPI1, stronger effect = lower value",0.959
same,normalized growth,"locus YFR019W, strain FAB1, stronger effect = lower value",0.928
same,normalized growth,"locus YFR028C, strain CDC14, stronger effect = lower value",0.957
same,normalized growth,"locus YGR040W, strain KSS1, stronger effect = lower value",0.801
same,normalized growth,"locus YGR052W, strain FMP48, stronger effect = lower value",0.717
same,normalized growth,"locus YGR092W, strain DBF2, stronger effect = lower value",0.696
same,normalized growth,"locus YHR030C, strain SLT2, stronger effect = lower value",0.655 (active)
same,normalized growth,"locus YHR079C, strain IRE1, stronger effect = lower value",0.7
same,normalized growth,"locus YHR082C, strain KSP1, stronger effect = lower value",0.733
same,normalized growth,"locus YHR205W, strain SCH9, stronger effect = lower value",0.756
same,normalized growth,"locus YIL147C, strain SLN1, stronger effect = lower value",0.952
same,normalized growth,"locus YJL095W, strain BCK1, stronger effect = lower value",0.708
same,normalized growth,"locus YJL128C, strain PBS2, stronger effect = lower value",0.968
same,normalized growth,"locus YJL157C, strain FAR1, stronger effect = lower value",0.845
same,normalized growth,"locus YJR016C, strain ILV3, stronger effect = lower value",0.962
same,normalized growth,"locus YJR066W, strain TOR1 (second series), stronger effect = lower value",0.819
same,normalized growth,"locus YJR066W, strain TOR1, stronger effect = lower value",0.786
same,normalized growth,"locus YKL048C, strain ELM1, stronger effect = lower value",0.731 (active)
same,normalized growth,"locus YKL067W, strain YNK1, stronger effect = lower value",0.834
same,normalized growth,"locus YKL101W, strain HSL1, stronger effect = lower value",0.746
same,normalized growth,"locus YKL193C, strain SDS22, stronger effect = lower value",0.944
same,normalized growth,"locus YKL203C, strain TOR2, stronger effect = lower value",0.814
same,normalized growth,"locus YLR113W, strain HOG1, stronger effect = lower value",0.405 (active)
same,normalized growth,"locus YLR133W, strain CKI1, stronger effect = lower value",0.843
same,normalized growth,"locus YLR403W, strain SFP1, stronger effect = lower value",0.842
same,normalized growth,"locus YML070W, strain DAK1, stronger effect = lower value",0.766
same,normalized growth,"locus YMR001C, strain CDC5, stronger effect = lower value",0.956
same,normalized growth,"locus YMR205C, strain PFK2 (second series), stronger effect = lower value",0.815
same,normalized growth,"locus YMR277W, strain FCP1, stronger effect = lower value",0.953
same,normalized growth,"locus YNL006W, strain LST8, stronger effect = lower value",0.962
same,normalized growth,"locus YNL020C, strain ARK1, stronger effect = lower value",0.812
same,normalized growth,"locus YNL161W, strain CBK1, stronger effect = lower value",0.963
same,normalized growth,"locus YNL183C, strain NPR1, stronger effect = lower value",0.64
same,normalized growth,"locus YNL207W, strain RIO2, stronger effect = lower value",0.951
same,normalized growth,"locus YNL222W, strain SSU72, stronger effect = lower value",0.953
same,normalized growth,"locus YNL307C, strain MCK1 (second series), stronger effect = lower value",0.802
same,normalized growth,"locus YOL078W, strain AVO1, stronger effect = lower value",0.958
same,normalized growth,"locus YOL136C, strain PFK27, stronger effect = lower value",0.781
same,normalized growth,"locus YOR061W, strain CKA2, stronger effect = lower value",0.856
same,normalized growth,"locus YOR119C, strain RIO1, stronger effect = lower value",0.761
same,normalized growth,"locus YOR231W, strain MKK1, stronger effect = lower value",0.634
same,normalized growth,"locus YOR329C, strain SCD5, stronger effect = lower value",0.964
same,normalized growth,"locus YPL031C, strain PHO85, stronger effect = lower value",0.74
same,normalized growth,"locus YPL153C, strain RAD53, stronger effect = lower value",0.741
same,normalized growth,"locus YPL204W, strain HRR25, stronger effect = lower value",0.696
same,normalized growth,"locus YPL209C, strain IPL1, stronger effect = lower value",0.964
same,normalized growth,"locus YPL256C, strain CLN2, stronger effect = lower value",0.621 (active)
same,normalized growth,"locus YPR025C, strain CCL1, stronger effect = lower value",0.957
same,normalized growth,"locus YPR106W, strain ISR1, stronger effect = lower value",0.94
same,normalized growth,"locus YPR111W, strain DBF20, stronger effect = lower value",0.936
same,normalized growth,"strain NNK1, stronger effect = lower value",0.913
same,normalized growth,"strain TSCII, stronger effect = lower value",0.954

# Source: PubChem BioAssay AID1159580 (chemical genetic matrix, 2015)
